The nature of assay [1]: NCI Yeast Anticancer Drug Screen. Data for the rad50 strain (AID 155).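 Further: 0% = growth of vehicle-only cultures of the same strain.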 The note with it: S. cerevisiae rad50 strain growth inhibition; at 50.0 µM; stronger effect = higher value. An outline of the steps: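 Relative growth inhibition (compound vs vehicle) was measured in yeast with a defined repair-gene alteration.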
Assay [2] can be described thus: NCI Yeast Anticancer Drug Screen. Data for the mec2-1 strain (AID 157). Conditions: S. cerevisiae mec2-1 strain, at 50.0 µM, stronger effect = higher value. An outline of the steps: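 Test agents were screened against the mec2-1 yeast strain, with defined DNA repair or cell cycle alteration. Growth was scored as inhibition against vehicle-only controls.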
Assay [3] can be described thus: NCI Yeast Anticancer Drug Screen. Data for the sgs1 mgt1 strain (AID 161).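 Further: 0% = growth of cultures given vehicle only.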 Conditions: S. cerevisiae sgs1 mgt1 strain, at 50.0 µM, stronger effect = higher value. The essentials:
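Mutant yeast exposed to compound; growth scored against vehicle-only wells.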

Assay [4] in a line: NCI Yeast Anticancer Drug Screen. Data for the cln2 rad14 strain (AID 165).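 Further: 0% = growth equal to vehicle treated cultures.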 The note with it: S. cerevisiae cln2 rad14 strain, at 50.0 µM, stronger effect = higher value. The essentials:
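Growth of compound-exposed yeast (cln2 rad14 genotype) measured and expressed as inhibition relative to vehicle.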

Assay [5] can be described thus: NCI Yeast Anticancer Drug Screen. Data for the bub3 strain (AID 167). The note with it: S. cerevisiae bub3 mutant strain, at 50.0 µM, stronger effect = higher value. An outline of the steps: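 Screening used yeast with an engineered genetic alteration affecting cell cycle control. Compound-exposed cultures were compared with vehicle cultures, and reduced growth was taken as inhibition.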

The nature of assay [6]: NCI Yeast Anticancer Drug Screen. Data for the mlh1 rad18 strain (AID 175). Conditions: S. cerevisiae mlh1 rad18 strain growth inhibition; at 50.0 µM; stronger effect = higher value. An outline of the steps: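 In this whole-cell yeast screen, a strain with altered DNA damage repair is challenged with compound, and its growth is measured against matched vehicle-treated controls.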

The structures appear in SMILES notation. This is part of a sample that, as a whole, favours compounds with a hit. Of some 79,000 tested, about 15% had one in any assay. Values without a mark were called inactive. Activity calls are given as the source filed them. No stated cut-off is given here; in the data, active means growth inhibition above about 70%; inactive means the rest.

As for `N#Cc1cccc2c(S(=O)(=O)O)cccc12`, the growth inhibition in assay [1] is -12.9%; in assay [2], 4.5%; in assay [3] it was 11.6%; in assay [4], -17.3%; in assay [5], -2.85%; in assay [6], -10.8%.

With `O=C([O-])C[n+]1ccccc1`, the growth inhibition is -11.3% in assay [1]; -2.75% in assay [2]; -14.5% in assay [3]; -35.9% in assay [4]; -19.1% in assay [5]; -14.4% in assay [6].

Take `C[C@@]1(CO)O[C@H]1CCC#C[Si](C)(C)C`: the growth inhibition in assay [1] was -20.9%; in assay [2], -32.4%; in assay [3], -20.2%; in assay [4], 6.7%; in assay [5], -14.2%; in assay [6] it was 1.05%.

Consider `N#CC1CC=CCC1` (configuration not stated), for which the growth inhibition in assay [1] was 19.4%; in assay [2] it was 4.95%; in assay [3], 0.35%; in assay [4], 15.2%; in assay [5] it was -12.9%; in assay [6], -5.65%.

Regarding `CCCCCCCc1ccccc1`, the growth inhibition in assay [1] was -13.1%; in assay [2] it was -14.7%; in assay [3], -19.6%; in assay [4], 3.95%; in assay [5] it was 20.2%; in assay [6] it was -6.5%.

Turning to `CC1(c2ccccc2)N=C(C(N)=O)c2[nH]cnc2N1` (configuration not stated), the growth inhibition in assay [1] is -11.8%; in assay [2] it was -41.1%; in assay [3] it was -29.1%; in assay [4], 1.85%; in assay [5], 8.7%; in assay [6], -11.8%.

For the compound `COC(=O)c1nc[nH]c1C(=O)OC`, the growth inhibition was 10.2% in assay [1]; -25.9% in assay [2]; 15.8% in assay [3]; 4% in assay [4]; -0.8% in assay [5]; 12.6% in assay [6].

For the compound `C=C1CC2C(=O)N(c3ccccc3)C(=O)C2CC1n1[nH]c(=O)n(Cc2ccccc2)c1=O` (configuration not stated), the growth inhibition was 3.8% in assay [1]; 3.1% in assay [2]; 9.65% in assay [3]; -29.8% in assay [4]; 15.7% in assay [5]; -5.7% in assay [6].

As for `C[C@@H]1CC[C@]2(C)C3(C)CC[C@]2(OC3=O)[C@@]12CC(c1ccoc1)OC2=O` (some centres not stated), the growth inhibition is -5.9% in assay [1]; -13.8% in assay [2]; -9.35% in assay [3]; -7.45% in assay [4]; -5.45% in assay [5]; -42.3% in assay [6].

With `Nc1cccc(CNC(=O)COc2ccc(Cl)c(Cl)c2)c1`, the growth inhibition is 84.7% (active) in assay [1]; 68.9% in assay [2]; 89.7% (active) in assay [3]; 77.2% (active) in assay [4]; 79.8% (active) in assay [5]; 82.8% (active) in assay [6].

For the compound `NCC1CC1`, the growth inhibition in assay [1] was 19.1%; in assay [2], -2.25%; in assay [3], 9.75%; in assay [4], 8.65%; in assay [5], -11.8%; in assay [6], 14.7%.

Consider `CN(C)CCSCC(=O)N1c2ccccc2Sc2ccc(Cl)cc21`, for which the growth inhibition was -5.25% in assay [1]; -7.45% in assay [2]; -2.9% in assay [3]; 17.6% in assay [4]; 7.95% in assay [5]; -0.5% in assay [6].

For `Cc1coc2c1C1OC(=O)C3(C/C=C\C(C)C2)OC13` (configuration not stated), the growth inhibition is 0.15% in assay [1]; -32.6% in assay [2]; -2.55% in assay [3]; -6.3% in assay [4]; -13.9% in assay [5]; -5.95% in assay [6].

Consider `c1ccc2cc(C3OCCCO3)ccc2c1`, for which the growth inhibition in assay [1] is 19.4%; in assay [2], 10.2%; in assay [3] it was -2.05%; in assay [4], -62.9%; in assay [5], -2.45%; in assay [6], 4.2%.

For the compound `c1ccc2cc3c(cc2c1)[nH]c1ccccc13`, the growth inhibition was -10.7% in assay [1]; -26.4% in assay [2]; -0.85% in assay [3]; -3.1% in assay [4]; -25.4% in assay [5]; 14.8% in assay [6].

`Cc1ccc[n+]([O-])c1Cl`: the growth inhibition is 1.55% in assay [1]; 14.2% in assay [2]; -8.55% in assay [3]; -34.2% in assay [4]; 11.2% in assay [5]; 4.2% in assay [6].

As for `O=C(O)c1oc(C(=O)O)c(C(=O)O)c1C(=O)O`, the growth inhibition is -15% in assay [1]; -38.1% in assay [2]; -18.6% in assay [3]; -28.6% in assay [4]; -32.1% in assay [5]; 7.6% in assay [6].

For `O=C1c2cccc3cccc(c23)C1(O)S(=O)(=O)O` (configuration not stated), the growth inhibition was 4.6% in assay [1]; -2.1% in assay [2]; 0.85% in assay [3]; -13.8% in assay [4]; 21.5% in assay [5]; 6.95% in assay [6].

As for `Nc1ccncc1CCc1ccccc1`, the growth inhibition in assay [1] is 5.5%; in assay [2] it was -16.2%; in assay [3], -2.05%; in assay [4], 12.8%; in assay [5] it was -18%; in assay [6], 3.1%.

Turning to `CC(=O)Nc1ccc(O)c(CN2CCN(c3ccccc3)CC2)c1`, the growth inhibition was 33.1% in assay [1]; 16% in assay [2]; 17.6% in assay [3]; 47.2% in assay [4]; 12.1% in assay [5]; 20.3% in assay [6].

Turning to `S=c1sc2cscc2s1`, the growth inhibition in assay [1] was -6.7%; in assay [2] it was 18.6%; in assay [3], -8.5%; in assay [4], 28.6%; in assay [5] it was -3%; in assay [6], -1.8%.

For the compound `ClC1=CC(Cl)=C2N=C(N3CCCC3)N=C3N=C(N4CCCC4)N=C1N32`, the growth inhibition in assay [1] was -15.2%; in assay [2], -5.45%; in assay [3], -19.7%; in assay [4], -10.6%; in assay [5], 1.6%; in assay [6], 4.55%.

Regarding `COc1ccc2c(c1)C(=O)C1(C2)[C@H](c2ccccc2)C2C(=O)c3cc(OC)ccc3C2[C@H]1c1ccccc1` (some centres not stated), the growth inhibition is -20.4% in assay [1]; -3% in assay [2]; 11.9% in assay [3]; -5.2% in assay [4]; 21.1% in assay [5]; 9.3% in assay [6].

Turning to `NC(=O)Cc1c[nH]c2ccc(Br)cc12`, the growth inhibition is -24.1% in assay [1]; -53.8% in assay [2]; -8.4% in assay [3]; 11.4% in assay [4]; -20.7% in assay [5]; -13.2% in assay [6].

For the compound `CCOC(=O)CS(=O)(=O)C1CCCCC1c1cc(OC)c(OC)c(OC)c1` (configuration not stated), the growth inhibition in assay [1] is 3.25%; in assay [2], -3.2%; in assay [3], -5%; in assay [4], -6.7%; in assay [5], 0.6%; in assay [6], 10.4%.

For the compound `COC(=O)CCC(CCc1ccccc1)(C(C)=O)C(C)=O`, the growth inhibition in assay [1] is -2.4%; in assay [2], -13.1%; in assay [3] it was -16.5%; in assay [4], -4.05%; in assay [5], 19.3%; in assay [6], 7.7%.

Take `O=C1CC2C1C1C=CC2n2c(=O)n(-c3ccccc3)c(=O)n21` (configuration not stated): the growth inhibition in assay [1] is -11.6%; in assay [2], 9.05%; in assay [3], 13.5%; in assay [4] it was 6%; in assay [5], 2.2%; in assay [6], 15.4%.

With `Cc1ccc(CCCCCOc2ccc(C3=NCCO3)cc2)s1`, the growth inhibition in assay [1] is -2%; in assay [2] it was 22.2%; in assay [3] it was 22.4%; in assay [4], -21%; in assay [5], -3%; in assay [6], -4.9%.

`Cc1ccc(Br)c2c1CCC2=O`: the growth inhibition in assay [1] was 1.85%; in assay [2] it was -5.05%; in assay [3] it was 0.9%; in assay [4], -52.5%; in assay [5], -23%; in assay [6] it was 1.65%.

As to `Cc1nc(-c2ccccc2)[nH]c(=O)c1Cc1cc2c(cc1O)OCC2`, the growth inhibition in assay [1] is 21.8%; in assay [2], 6.6%; in assay [3], 6.9%; in assay [4], -12.2%; in assay [5], -7.85%; in assay [6], 8.4%.

In the case of `Cc1cccc(NC(=O)/C=C/c2ccc(N(CCC#N)CCC#N)cc2C)c1`, the growth inhibition in assay [1] is 9.15%; in assay [2], 7.25%; in assay [3], -6%; in assay [4], 6.6%; in assay [5], 40.4%; in assay [6], 19.9%.

For `O=[N+]([O-])c1ccc(NC2C(O)OC(CO)C(O)C2O)c([N+](=O)[O-])c1` (configuration not stated), the growth inhibition in assay [1] was 5.1%; in assay [2] it was -3.2%; in assay [3] it was 5.55%; in assay [4], -7.15%; in assay [5], 5.8%; in assay [6] it was -0.95%.

Turning to `Brc1ccc(C2CC(c3cccc4ccccc34)=Nc3ccccc3S2)cc1` (configuration not stated), the growth inhibition in assay [1] is -14.1%; in assay [2] it was -2.45%; in assay [3], -10.9%; in assay [4], -29.2%; in assay [5], 8.7%; in assay [6], 18.1%.

Turning to `c1ccc(CCCCCCc2ccccc2)cc1`, the growth inhibition in assay [1] was -33.9%; in assay [2] it was -22%; in assay [3], -8.5%; in assay [4], -6.55%; in assay [5], -14.6%; in assay [6] it was 1.3%.

In the case of `CCOC(=O)C1(C(=O)OCC)CC1c1ccccc1` (configuration not stated), the growth inhibition in assay [1] was 4.6%; in assay [2] it was -32.5%; in assay [3], 5.5%; in assay [4], -0.6%; in assay [5], -11.7%; in assay [6] it was -3.2%.

On to `CCc1cc2c(c3c1CCCC3=O)CC1(C2)Cc2cc(CC)c3c(c2C1)C(=O)CCC3`, for which the growth inhibition in assay [1] is 6.05%; in assay [2], -9.9%; in assay [3], -3.6%; in assay [4], 5.4%; in assay [5], 10.7%; in assay [6] it was 4.5%.

Take `COc1cc(/C=N\NS(=O)(=O)c2ccc(N)cc2)ccc1O`: the growth inhibition in assay [1] is 10.1%; in assay [2], -18.3%; in assay [3], 5.05%; in assay [4], 9.55%; in assay [5], -24.8%; in assay [6] it was 17.1%.

These data come from PubChem BioAssay (NCI).
